The source made the active and inactive calls. The calls were made as follows: active = hit-call score of the fitted dose curve at least 0.9, where 1 is the maximum; inactive = score below 0.9.
Read-out: Glutamate-cysteine ligase catalytic (GCLC), GCLC (gene 2729)
Test: LTEA_HepaRG_GCLC: Life Technologies and Expression Analysis (LTEA) Assay for Glutamate-cysteine ligase catalytic (GCLC) using HepaRG (AID 2283498)
Conditions: mRNA level, 48 h; actives raise or lower the signal
Method: LTEA_HepaRG is a cell based, multiplexed-readout assay that uses HepaRG, a human liver cell line, with measurements taken at 48 hours after chemical dosing on a 96-well plate.LTEA_HepaRG_GCLC is one of 102 assay component(s) measured in the LTEA HepaRG cell culture assay. It is a marker of Oxidative Stress.Data from the assay component LTEA_HepaRG_GCLC was analyzed into 1 endpoint. This assay endpoint, LTEA_HepaRG_GCLC, was analyzed with bidirectional fitting relative to DMSO as the negative control and baseline of activity. Using a type of inducible reporter, measures of mRNA induction for gain or loss-of-signal activity can be used to understand regulation of transcription factor activity. To generalize the intended target to other relatable targets, this assay endpoint is annotated to the ligase intended target family, where the subfamily is C-N ligase.
A total of 1060 chemcials from the ToxCast library were tested in eight-point concentration-response experiments. Cell culture and cytotoxicity assays were conducted at Thermo Fisher Scientific's Custom Services facility (Madison, WI). A single lot of human HepaRG cells (Thermo Fisher Scientific, Frederick, MD) was used for the cell culture experiments. 96-well format collagen type I coated plates of human HepaRG cells were prepared using established methods. Briefly, cryopreserved HepaRG cells were thawed, plated at a density of approximately 100,000 cells/well in HepaRG Thaw, Plate, and General Purpose media (HPRG770, Thermo Fisher Scientific), and incubated for 48 hours. 0.5% DMSO was selected as vehicle control to balance the requisite need of DMSO in HepaRG cultures to maintain differentiation (for example, baseline metabolism, proportions of hepatocytes vs. cholangiocytes), while enabling further hepatic receptor pathway activation (for example, PXR and CAR) in response to chemical exposure. 48 hours after plating, the culture medium was replaced with HepaRG Serum-Free Incudtion Media. Cells were exposed to each test chemical in duplicate and maintained in CO2 incubators for another 48 hours. Chemical plates were thawed to room temperature and 200x concentrations of treatment groups were prepared. 8-point conentration-reponse curves were made with the highest exposure at 100 uM, followed by half-log dilutions, all in 0.5% DMSO. Each test plate contained variouse controls, induction positive controls (1mM phenobarbital), cytotoxicity positive controls ([…] aflatoxin B1), vehicle controls (0.5% DMSO), and total lysis controls (0.5% DMSO). Cell morphology images were taken using an Essen IncuCyte FLR automated microscope, with six 96-well plates imaged in about 24 minutes. Images were captured and exported and JPEG files. Spent culture media was transfered to black-well plates for the LDH assay, and remaining media was sorted at -80 C for later use. Cells were treated with RLT buffer and frozen until shipped for gene expression analysis. Total RNA was isolated from the cell suspension in 75 uL of Buffer RLT (Qiagen, Germantown, MD 20874) by Quintiles/Expression Analysis (Durham, NC) using a custom isolation procedure. Total RNA from each plate well was transferred to a preamplification plate. Fluidigm's 96.96 Dynamic ArrayTM (Fluidigm, Amsterdam, the Netherlands) technology was used for gene expression analyses by quantitative reverse transcription polymerase chain reaction (qRT-PCR, performed by Quintiles/Expression Analysis, Durham, NC)89. Standard TaqManTM Assays (Applied Biosystems/ThermoFisher Scientific, Foster City, CA) were used to assess the expression of 93 genes selected based on their selectivity and sensitivity to important hepatic receptors known to be modulated by environmental chemicals; importance in human hepatocyte functionality; and hepatotoxicity. […]

SMILES | outcome | AC50
CSC(C)(C)C=NO | inactive | 
CCCCN(CCCC)N=O | inactive | 
Nc1ccc2ccccc2c1 | inactive | 
CN(C)C(=O)Cl | inactive | 
CC(C)(C)c1ccc(O)cc1 | inactive | 
CCCCCCCc1ccc(O)cc1 | inactive | 
ClC(Cl)c1ccccc1 | inactive | 
Nc1ccc(Cl)cc1 | inactive | 
CCCN(CCC)c1c([N+](=O)[O-])cc(C(C)C)cc1[N+](=O)[O-] | inactive | 
CCOP(=S)(OCC)SCSCC | inactive | 
CC(Cl)(Cl)C(=O)O | inactive | 
CCOC(=O)c1ccccc1C(=O)OCC | inactive | 
CCCCc1ccccc1 | inactive | 
CC(C)(C)OOC(C)(C)C | inactive | 
CCC1(c2ccccc2)C(=O)N=C(O)NC1=O (stereo not given) | inactive | 
OCC1CO1 (stereo not given) | inactive | 
CCN(CC)c1ccccc1 | inactive | 
Cc1ccc(O)cc1C | inactive | 
CCC(C)(C)c1ccc(O)cc1 | inactive | 
COCCOCCO | inactive | 

SMILES | outcome | AC50
O=[N+]([O-])c1ccccc1 | inactive | 
Nc1cc2c3c(c1)C(c1ccccc1)=N[C@@H](NC(=O)c1cccnc1)C(=O)N3CC2 | inactive | 
Cc1ccc(N)cc1N | inactive | 
c1nc[nH]n1 | inactive | 
ClC1=C(Cl)C2(Cl)C3C(Cl)C(Cl)CC3C1(Cl)C2(Cl)Cl (stereo not given) | inactive | 
c1ccc(OP(Oc2ccccc2)Oc2ccccc2)cc1 | inactive | 
O=P(Oc1ccccc1)(Oc1ccccc1)Oc1ccccc1 |  | 74.9 µM (active)
CC(Cc1ccc(OCC(=O)O)cc1)NCC(O)c1csc(C(F)(F)F)n1 (stereo not given) | inactive | 
O=P1(N(CCCl)CCCl)NCCCO1 (stereo not given) | inactive | 
O=[N+]([O-])c1ccc(Cl)c(Cl)c1 | inactive | 
CCOc1ccc(C(C)(C)COCc2cccc(Oc3ccccc3)c2)cc1 | inactive | 
Cc1ccc([N+](=O)[O-])cc1C | inactive | 
[N-]=[N+]=[N-] | inactive | 
O=C(O)C1C(C(=O)O)C2(Cl)C(Cl)=C(Cl)C1(Cl)C2(Cl)Cl (stereo not given) |  | 50 µM (active)
CCCCN(CCCC)SN(C)C(=O)Oc1cccc2c1OC(C)(C)C2 | inactive | 
O=C(O)C(Cl)Cl | inactive | 
CCNc1nc(Cl)nc(NC(C)(C)C)n1 | inactive | 
Cc1cccc(N)c1 | inactive | 
CCOS(=O)(=O)OCC | inactive | 
ClC(Cl)(Cl)c1ccccc1 | inactive | 

From PubChem BioAssay (EPA / NIEHS)
